From PubChem BioAssay AID1159580 (chemical genetic matrix, 2015)
Values joined by “and” are separate entries in the source; they are usually repeats but may differ in a detail not shown here. Equal entries are not always repeated. The whole screen tested about 5,500 compounds, of which about 2,000 (36%) were called active. About 18% were inconclusive and are not listed. Rule as the data show it: active = normalized growth mostly below about 0.91 (no sharp cut-off); inconclusive = no clear call, values can overlap the other calls; inactive = mostly above about 0.92. This is one part of the list.

Assay: chemical genetic growth profiling, strain panel (AID 1159580);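 also: tested at 20 µM; growth read once vehicle control cultures reached saturation at 30 °C; 1 = growth at the plate median or of vehicle wells; lower values mean less growth of the strain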
Details: S. cerevisiae deletion strains, growth OD

Measured: normalized growth

CC(=O)O[C@@H]1C=C[C@@]2(C)C(C[C@@H](OC(C)=O)[C@@]3(C)C4=CC(=O)O[C@@H](c5ccoc5)[C@]4(C)CCC23)C1(C)C (stereo partly specified)
active: locus YCL029C, strain bik1, stronger effect = lower value 0.0759 | locus YDL185W, strain tfp1, stronger effect = lower value 0.0668 | locus YDL192W, strain arf1, stronger effect = lower value 0.0652 | locus YDR101C, strain arx1, stronger effect = lower value 0.0671 | locus YDR318W, strain mcm21, stronger effect = lower value 0.0639 | locus YDR388W, stronger effect = lower value 0.0562 | locus YDR502C, strain sam2, stronger effect = lower value 0.0613 | locus YER110C, stronger effect = lower value 0.0742 | locus YGL078C, strain dbp3, stronger effect = lower value 0.0566 | locus YGL086W, strain mad1, stronger effect = lower value 0.0536 | locus YGR135W, strain pre9, stronger effect = lower value 0.0645 | locus YGR252W, strain gcn5, stronger effect = lower value 0.164 | locus YHR079C, strain IRE1 (second series), stronger effect = lower value 0.0734 | locus YHR094C, strain hxt1, stronger effect = lower value 0.0578 | locus YHR200W, strain rpn10, stronger effect = lower value 0.0597 | locus YIL125W, strain kgd1, stronger effect = lower value 0.0589 | locus YIR030C, strain dcg1, stronger effect = lower value 0.0619 | locus YJL168C, strain set2, stronger effect = lower value 0.0579
inactive: locus YAL013W, strain DEP1, stronger effect = lower value 1.01 | locus YAL021C, strain ccr4, stronger effect = lower value 1 | locus YAL026C, strain drs2, stronger effect = lower value 0.985 | locus YAL030W, strain snc1, stronger effect = lower value 0.99 | locus YBL061C, strain skt5, stronger effect = lower value 0.992 | locus YBR009C, strain hhf1, stronger effect = lower value 1 | locus YBR021W, strain FUR4, stronger effect = lower value 1.03 | locus YBR023C, strain chs3, stronger effect = lower value 1.01 | locus YBR171W, strain sec66, stronger effect = lower value 0.994 | locus YBR229C, strain ROT2, stronger effect = lower value 1.02 | locus YBR231C, strain swc5, stronger effect = lower value 0.99 | locus YBR279W, strain paf1, stronger effect = lower value 1 | locus YCL011C, strain gbp2, stronger effect = lower value 0.982 | locus YCL016C, strain dcc1, stronger effect = lower value 0.975 | locus YCL061C, strain MRC1, stronger effect = lower value 0.997 | locus YCL069W, strain vba3, stronger effect = lower value 1.02 | locus YCR088W, strain abp1, stronger effect = lower value 1.01 | locus YDL005C, strain med2, stronger effect = lower value 0.984 | locus YDL035C, strain GPR1, stronger effect = lower value 0.991 | locus YDL040C, strain nat1, stronger effect = lower value 0.993 | locus YDL074C, strain BRE1, stronger effect = lower value 0.964 | locus YDL101C, strain DUN1, stronger effect = lower value 0.998 | locus YDL134C, strain PPH21, stronger effect = lower value 1 | locus YDR001C, strain nth1, stronger effect = lower value 0.993 | locus YDR069C, strain doa4, stronger effect = lower value 0.996 | locus YDR137W, strain rgp1, stronger effect = lower value 0.946 | locus YDR150W, strain NUM1, stronger effect = lower value 1.01 | locus YDR159W, strain sac3, stronger effect = lower value 0.979 | locus YDR162C, strain NBP2, stronger effect = lower value 0.964 | locus YDR195W, strain ref2 0.975 | locus YDR297W, strain sur2, stronger effect = lower value 0.981 | locus YDR334W, strain swr1, stronger effect = lower value 0.988 | locus YDR335W, strain msn5, stronger effect = lower value 0.986 | locus YDR392W, strain spt3, stronger effect = lower value 0.951 | locus YEL003W, strain gim4, stronger effect = lower value 0.997 | locus YEL037C, strain rad23, stronger effect = lower value 1 | locus YEL061C, strain CIN8 (second series), stronger effect = lower value 0.992 | locus YEL061C, strain CIN8, stronger effect = lower value 1.02 | locus YER015W, strain faa2, stronger effect = lower value 0.991 | locus YER016W, strain bim1, stronger effect = lower value 1.01 | locus YER111C, strain swi4, stronger effect = lower value 1 | locus YER155C, strain BEM2 (second series), stronger effect = lower value 1.01 | locus YER155C, strain BEM2, stronger effect = lower value 1.01 | locus YER167W, strain BCK2, stronger effect = lower value 1.01 | locus YFR010W, strain ubp6, stronger effect = lower value 1.01 | locus YGL167C, strain pmr1, stronger effect = lower value 0.988 | locus YGL173C, strain kem1, stronger effect = lower value 1.02 | locus YGL227W, strain vid30, stronger effect = lower value 1 | locus YGL240W, strain doc1, stronger effect = lower value 1 | locus YGL248W, strain PDE1, stronger effect = lower value 1.02 | locus YGL253W, strain hxk2, stronger effect = lower value 0.971 | locus YGR078C, strain PAC10, stronger effect = lower value 1.02 | locus YGR229C, strain SMI1, stronger effect = lower value 0.98 | locus YHR013C, strain ard1, stronger effect = lower value 0.973 | locus YHR027C, strain rpn1, stronger effect = lower value 0.983 | locus YHR030C, strain SLT2, stronger effect = lower value 1.02 and 0.986 | locus YHR079C, strain IRE1, stronger effect = lower value 0.986 | locus YHR129C, strain ARP1, stronger effect = lower value 1.01 | locus YHR142W, strain chs7, stronger effect = lower value 0.965 | locus YIL066C, strain RNR3, stronger effect = lower value 1.02 | locus YIL073C, strain SPO22, stronger effect = lower value 1.03 | locus YJL092W, strain hpr5, stronger effect = lower value 0.987 | locus YJL095W, strain BCK1 (second series), stronger effect = lower value 0.974 | locus YJL095W, strain BCK1, stronger effect = lower value 0.979 and 0.982 | locus YJL115W, strain asf1, stronger effect = lower value 0.99 | locus YJL129C, strain trk1, stronger effect = lower value 0.959 | locus YJL134W, strain LCB3, stronger effect = lower value 1.02 | locus YJL154C, strain vps35, stronger effect = lower value 0.989 | locus YJL164C, strain tpk1, stronger effect = lower value 1 | locus YJL166W, strain qcr8, stronger effect = lower value 1 | locus YJL187C, strain SWE1 (second series), stronger effect = lower value 1 | locus YJL187C, strain SWE1, stronger effect = lower value 0.994 | locus YJR043C, strain POL32, stronger effect = lower value 1.04
